From PubChem BioAssay come the findings set out here.

Calls of active or inactive are those of the source.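 Rule for the calls, unless noted: active = compound that reduces growth-factor-driven endothelial tube area in a mixed cell culture, no cutoff stated; inactive = the rest.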

A short description of test [1]: Wnt pathway potentiators raising nuclear beta-catenin – imaging, WNT3A-conditioned medium, mouse C2C12, NPC library, primary screen (AID 1117326; in the data active = nuclear beta-catenin stimulation mostly above about 4.2%, no sharp cut-off; inactive = mostly below about 10%; note: reference of the scale not given here). The settings on record: stronger effect = higher value.
A short description of test [2]: stimulators of insulin release from INS-1E, primary screen, cell-based, 5 mM glucose, NPC library (AID 1117329;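 active = compound raises insulin release from rat beta cells at 5 mM glucose, no numeric limit stated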; note: reference of the scale not given here). The note with it: rat INS-1E insulin secretion, at 10 µM, stronger effect = higher value.
Test [3] in a line: growth inhibition of GSK3B-pretreated HCT116 cells – cell-based, CellTiter-Glo, 0.2 to 20 µM (AID 1117336;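 active = compounds lowering colon cancer cell viability after pretreatment blocking the GSK3B kinase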). The note with it: HCT116 viability after GSK3B inhibitor, at 20 µM, stronger effect = higher value. For orientation: ATP-based viability assays read luminescence as a measure of living cells.
Test [4] in a line: inhibition of endothelial tube formation, primary screen, imaging, VEGF stimulated, CD31 staining, tube area, NPC library (AID 1117340). The note with it: VEGF-stimulated ADSC/ECFC co-culture, at 10 µM, stronger effect = higher value.
Test [5] can be described thus: GLP1 release stimulators, primary, NCI-H716, NPC library (AID 1117341;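 active = compound raises GLP1 secretion from the human gut endocrine cells, with no numeric limit stated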; note: reference of the scale not given here). The note with it: NCI-H716 cells, at 10 µM, stronger effect = higher value.
A short description of test [6]: HCT116 colon cancer cell growth inhibition, primary screen, CellTiter-Glo luminescence, NPC library (AID 1117342;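 active = compounds that lower survival of HCT116 colon cancer cells in the luminescence readout, no numeric limit stated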). The settings on record: at 20 µM (top of the series).
The nature of test [7]: reduced SW480 viability measured with CellTiter-Glo, NPC library, primary (AID 1117343;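 active = compounds that lower viability of the colon cancer cells in the luminescence readout, with no numeric limit stated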). The settings on record: CellTiter-Glo luminescence; at 20 µM (top of the series).
Test [8] in a line: NPC library primary testing for decreased DLD-1 cell viability via CellTiter-Glo (AID 1117346;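 active = compounds that lower survival of DLD-1 colon cancer cells in the luminescence readout, no cutoff given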). The settings on record: DLD-1 viability, CellTiter-Glo luminescence; at 20 µM (top of the series).

In the case of `COc1cccc(CCc2ccccc2OCC(CN(C)C)OC(=O)CCC(=O)O)c1` (stereo unspecified), the nuclear beta-catenin stimulation was -0.6% (inactive) in test [1] (at 10 µM) and 3.9% in test [1] (stimulation, at 2 µM). Besides, the insulin secretion stimulation in test [2] is 11.9% (inactive). Besides, the viability decrease in test [3] was 53.9% (active). Also, in test [4], the tube area decrease was 0.9% (active). Also, the GLP1 secretion stimulation in test [5] was 8.6% (inactive). For the same molecule, the inhibition of viability in test [6] was 72.9% (active). Also, the viability decrease (inhibition) was 87.5% (active) in test [7] and 21.8% (inactive) in test [8].

Turning to `CC(C)C(=O)OCc1cccc(OC(=O)[C@@H]2N3C(=O)[C@@H](NC(=O)Cc4ccccc4)[C@H]3SC2(C)C)c1`, the nuclear beta-catenin stimulation is 0.9% (inactive) in test [1] (at 10 µM) and -0.1% in test [1] (stimulation, at 2 µM). Besides, the insulin secretion stimulation in test [2] is 2.2% (inactive). The viability decrease in test [3] was 117% (active). The tube area decrease in test [4] was -4.7% (inactive). Further, in test [5], the GLP1 secretion stimulation was 3.4% (inactive). Besides, the inhibition of viability in test [6] was 123% (active). For the same molecule, the viability decrease (inhibition) in test [7] is 60.1% (active); in test [8], 10.1% (inactive).

Consider `CC12CCC(C[N+](C)(CCC[N+](C)(C)C)C1)C2(C)C` (stereo unspecified), for which the nuclear beta-catenin stimulation in test [1] (at 10 µM) is -0.5% (inactive); in test [1] (stimulation, at 2 µM), 0%. Also, in test [2], the insulin secretion stimulation is -2.5% (inactive). Also, in test [3], the viability decrease is -7.9% (inactive). Moreover, the tube area decrease in test [4] is -11.3% (inactive). Besides, the GLP1 secretion stimulation in test [5] was -3.2% (inactive). In addition, the inhibition of viability in test [6] was -7.3% (inactive). For the same molecule, the viability decrease (inhibition) is 7.3% (inactive) in test [7] and -4% (inactive) in test [8].

`CN(CC1(C)CCCO1)S(=O)(=O)c1ccc(Cl)c(S(N)(=O)=O)c1` (stereo unspecified): the nuclear beta-catenin stimulation in test [1] (at 10 µM) was -0.8% (inactive); in test [1] (stimulation, at 2 µM), -1.9%. Also, the insulin secretion stimulation in test [2] is 2% (inactive). Moreover, the viability decrease in test [3] was -0.1% (inactive). Besides, the tube area decrease in test [4] was -8.9% (inactive). Besides, the GLP1 secretion stimulation in test [5] is 2.8% (inactive). Moreover, the inhibition of viability in test [6] was 12.4% (inactive). Further, the viability decrease (inhibition) in test [7] is -9.7% (inactive); in test [8] it was 2.2% (inactive).

On to `COc1ccc(/C(C)=C/C(=O)O)c(OC)c1`, for which the nuclear beta-catenin stimulation is 1.2% (inactive) in test [1] (at 10 µM) and 0.1% in test [1] (stimulation, at 2 µM). The insulin secretion stimulation in test [2] was -0.4% (inactive). The viability decrease in test [3] was 10.1% (inactive). Moreover, the tube area decrease in test [4] was -9.3% (inactive). Further, in test [5], the GLP1 secretion stimulation is 1.3% (inactive). Moreover, the inhibition of viability in test [6] was -0.3% (inactive). Moreover, the viability decrease (inhibition) in test [7] was -19.9% (inactive); in test [8] it was -10.1% (inactive).

Consider `CCOC(=O)N1CCC(Nc2ccc(Cl)cc2N)CC1`, for which the nuclear beta-catenin stimulation in test [1] (at 10 µM) was 5.3% (inactive); in test [1] (stimulation, at 2 µM), 4.4%. For the same molecule, the insulin secretion stimulation in test [2] is 0.6% (inactive). In addition, in test [3], the viability decrease is 0.9% (inactive). Further, the tube area decrease in test [4] was 41.4% (active). Also, the GLP1 secretion stimulation in test [5] was -4.9% (inactive). Moreover, the inhibition of viability in test [6] was 32.5% (inactive). The results for the viability decrease (inhibition) in test [7] and in test [8] were 27.8% (inactive) and -12.2% (inactive), respectively.

Turning to `Cc1ccc(/C=N/n2c(-c3ccccc3)csc2=S)cc1`, the nuclear beta-catenin stimulation is 1.7% (inactive) in test [1] (at 10 µM) and -0.8% in test [1] (stimulation, at 2 µM). In addition, in test [2], the insulin secretion stimulation is 5% (inactive). In addition, the viability decrease in test [3] is 50.3% (active). Besides, in test [4], the tube area decrease is 18.4% (inactive). For the same molecule, the GLP1 secretion stimulation in test [5] is 0.3% (inactive). Moreover, the inhibition of viability in test [6] was 16.7% (inactive). Further, the viability decrease (inhibition) in test [7] is 56% (active); in test [8], 37.1% (inactive).

Consider `Cc1ccc(S(=O)(=O)NC(=O)NC2CCCCCCC2)cc1`, for which the nuclear beta-catenin stimulation is -0.3% (inactive) in test [1] (at 10 µM) and 0.1% in test [1] (stimulation, at 2 µM). The insulin secretion stimulation in test [2] is 18.5% (inactive). Besides, the viability decrease in test [3] was 11.2% (inactive). The tube area decrease in test [4] is 14.5% (inactive). Moreover, in test [5], the GLP1 secretion stimulation was 3.1% (inactive). Besides, the inhibition of viability in test [6] was -9.1% (inactive). The viability decrease (inhibition) in test [7] was 36.4% (inactive); in test [8] it was 12.9% (inactive).

For the molecule `CCC(C(=O)O)c1ccc(N2Cc3ccccc3C2=O)cc1` (stereo unspecified), the nuclear beta-catenin stimulation is 0.8% (inactive) in test [1] (at 10 µM) and -0.1% in test [1] (stimulation, at 2 µM). Also, in test [2], the insulin secretion stimulation was 1.25% (inactive). In test [3], the viability decrease was 15.4% (inactive). Further, in test [4], the tube area decrease was -24.8% (inactive). Also, the GLP1 secretion stimulation in test [5] is 1% (inactive). Further, the inhibition of viability in test [6] is -4.3% (inactive). In addition, the viability decrease (inhibition) in test [7] was -8.7% (inactive); in test [8], -10% (inactive).

In the case of `NNc1nnc(NN)c2ccccc12`, the nuclear beta-catenin stimulation is 3.3% (inactive) in test [1] (at 10 µM) and 1.4% in test [1] (stimulation, at 2 µM). In addition, the insulin secretion stimulation in test [2] was -1.8% (inactive). Besides, the viability decrease in test [3] is -0.85% (inactive). Further, the tube area decrease in test [4] is 40.1% (active). The GLP1 secretion stimulation in test [5] is -3.3% (inactive). For the same molecule, the inhibition of viability in test [6] was 22.6% (inactive). Also, the viability decrease (inhibition) in test [7] is 22.7% (inactive); in test [8] it was 6.6% (inactive).

As for `O=C(O)c1ccc(OCCN2CCCCC2)cc1`, the nuclear beta-catenin stimulation in test [1] (at 10 µM) was -1% (inactive); in test [1] (stimulation, at 2 µM), -0.1%. Besides, the insulin secretion stimulation in test [2] was -2.35% (inactive). Further, the viability decrease in test [3] was 2.1% (inactive). In addition, in test [4], the tube area decrease is 4.5% (inactive). Also, the GLP1 secretion stimulation in test [5] was 4% (inactive). Also, in test [6], the inhibition of viability was -8.6% (inactive). For the same molecule, the results for the viability decrease (inhibition) in test [7] and in test [8] were -5.5% (inactive) and 0.5% (inactive), respectively.

On to `O=C(O)CNC(=O)CNC(=O)CNC(=O)CSC(=O)c1ccccc1`, for which the nuclear beta-catenin stimulation in test [1] (at 10 µM) is -0.8% (inactive); in test [1] (stimulation, at 2 µM), -1.6%. For the same molecule, the insulin secretion stimulation in test [2] is 1.2% (inactive). Besides, the viability decrease in test [3] was -1.9% (inactive). Also, in test [4], the tube area decrease is -8.3% (inactive). In test [5], the GLP1 secretion stimulation was 4.6% (inactive). In test [6], the inhibition of viability is 0.6% (inactive). The viability decrease (inhibition) in test [7] was 12.5% (inactive); in test [8] it was 14.5% (inactive).

In the case of `Cc1ccc(C(=O)Oc2ccc(C(O)CNC(C)(C)C)cc2OC(=O)c2ccc(C)cc2)cc1` (stereo unspecified), the nuclear beta-catenin stimulation in test [1] (at 10 µM) was 31.3% (inactive); in test [1] (stimulation, at 2 µM), 1.1%. The insulin secretion stimulation in test [2] is 4.5% (inactive). In test [3], the viability decrease was 79.2% (active). Also, the tube area decrease in test [4] was 107% (active). For the same molecule, the GLP1 secretion stimulation in test [5] is -1.5% (inactive). In test [6], the inhibition of viability was 75.9% (active). For the same molecule, the viability decrease (inhibition) in test [7] was 137% (active); in test [8] it was 102% (active).

Regarding `N#C/C(=C1\SCC(c2ccccc2Cl)S1)n1ccnc1` (stereo unspecified), the nuclear beta-catenin stimulation in test [1] (at 10 µM) was 2% (inactive); in test [1] (stimulation, at 2 µM), 2.6%. For the same molecule, in test [2], the insulin secretion stimulation is -2.4% (inactive). Moreover, in test [3], the viability decrease was 13.1% (inactive). In addition, in test [4], the tube area decrease was 21.9% (inactive). In test [5], the GLP1 secretion stimulation was 0.1% (inactive). Moreover, the inhibition of viability in test [6] was 21.7% (inactive). Also, the viability decrease (inhibition) in test [7] is 85.4% (active); in test [8] it was 35.2% (inactive).
